{
  "source": "ChEMBL document CHEMBL3988442",
  "about": "“University of Dundee, Small-Polar-MMV Screening Library” (2021)",
  "note": "The whole screen tested about 48,000 compounds, of which about 13,000 (27%) showed an effect of 50% or more. The list shows a part of the results.",
  "data": [
    {"test_system": "Wolbachia pipientis", "assay": "Anti-Wolbachia Cell-Based Screen", "assay_type": "functional", "design": "scale not given: in the data most compounds retested in dose-response had high values", "details": "5 µM", "units": {"Percent Effect": "%"}, "values": [
      {"smiles": "Cc1ccc(OC2CCN(C(=O)C(C)Cn3cccn3)CC2)cc1", "note": "(centres undefined)", "Percent Effect": -8.941},
      {"smiles": "CS(=O)(=O)N1CCCCCC1C1CCN(c2ncccc2C#N)CC1", "note": "(centres undefined)", "Percent Effect": -0.7273},
      {"smiles": "Cc1nn(C)c(N(C)C)c1CNCCC(=O)NC1CCCC1", "Percent Effect": 122.8},
      {"smiles": "CN1CCN(Cc2cccnc2)C2(CCN(Cc3ccoc3)C2)C1=O.O=C(O)C(F)(F)F.O=C(O)C(F)(F)F.O=C(O)C(F)(F)F", "note": "(centres undefined)", "Percent Effect": -11.48},
      {"smiles": "CCc1ccc(C2CC(=O)Nc3cc(OC)c(NS(C)(=O)=O)cc32)o1", "note": "(centres undefined)", "Percent Effect": 82.49},
      {"smiles": "Cc1cccc(NC(=O)NCC2(N3CCOCC3)CCSC2)c1", "note": "(centres undefined)", "Percent Effect": 9.501},
      {"smiles": "CC(=O)N1[C@H](CN(C)C)C[C@@H]2CN(c3ncc(F)cn3)CC[C@@H]21.O=C(O)C(F)(F)F.O=C(O)C(F)(F)F", "Percent Effect": -11.57},
      {"smiles": "NCCc1c(-c2ccccc2)[nH][nH]c1=O.O=C(O)C(=O)O", "Percent Effect": 104.8},
      {"smiles": "CC(=O)N1CCC2(CC1)CN(C(=O)[C@@H]1CSCN1)c1ccc(Cl)cc12.O=C(O)C(F)(F)F", "Percent Effect": 102.4},
      {"smiles": "CC(C)(C)CC(=O)NCC(=O)NCC(O)c1ccc2ccccc2c1", "note": "(centres undefined)", "Percent Effect": 2.35},
      {"smiles": "CN1CCOC(C)(C(=O)Nc2nc(C(C)(C)C)cs2)C1", "note": "(centres undefined)", "Percent Effect": 82.99},
      {"smiles": "Cc1nc2c(c(N3CCC(CCn4cccn4)CC3)n1)CCNCC2", "Percent Effect": 1.957},
      {"smiles": "O=C(c1ccc2c(c1)[nH]c(=O)n2C1CCCC1)N1CC(O)C1", "Percent Effect": -1.674},
      {"smiles": "CN(C)C(=O)CS(=O)(=O)Cc1cc(Cl)c2c(c1)OCO2", "Percent Effect": 2.003},
      {"smiles": "Cc1csc(N2CCN(Cc3ccccn3)CC2)n1", "Percent Effect": 105.9},
      {"smiles": "CCCc1nc(Cn2c(=O)n(C)c3ccccc32)no1", "Percent Effect": -1.157},
      {"smiles": "COc1cccc(C(C)N2CCN(S(C)(=O)=O)CC2)c1", "note": "(centres undefined)", "Percent Effect": -19.03},
      {"smiles": "COCCn1cc(C(=O)N2CCCC2c2noc(C)n2)ccc1=O", "note": "(centres undefined)", "Percent Effect": 10.03},
      {"smiles": "c1coc(CNc2nnc(Cc3ccsc3)o2)c1", "Percent Effect": -2.731},
      {"smiles": "Cc1nn(C)c(C)c1CCC(=O)NCc1cccnc1OC1CCCC1", "Percent Effect": 8.443},
      {"smiles": "CC(C)Cc1cc(C(=O)N2CCC(Oc3cccnc3)CC2)n(C)n1", "Percent Effect": -0.7222},
      {"smiles": "CNC(=O)Cc1ccccc1NC(=O)N[C@H]1c2ccccc2C[C@H]1O", "Percent Effect": 73.79},
      {"smiles": "CN1CCN(C(=O)[C@H]2C[C@@H]3CCN(c4ncc(F)cn4)C[C@@H]3O2)CC1.O=C(O)C(F)(F)F", "Percent Effect": -9.48},
      {"smiles": "CC(Cn1cccn1)NCc1csc(-c2ccccc2)n1", "note": "(centres undefined)", "Percent Effect": 5.94},
      {"smiles": "COC(=O)N1CCCC(NC(=O)NCc2csc(C)n2)C1", "note": "(centres undefined)", "Percent Effect": -0.338},
      {"smiles": "COCc1cc(NCc2ccccc2OC)ncn1", "Percent Effect": -8.883},
      {"smiles": "NCc1csc(CCc2ccccc2)n1", "Percent Effect": -7.942},
      {"smiles": "COc1cc(C(=O)NCCc2ccc(OC)c(OC)c2)on1", "Percent Effect": -10.92},
      {"smiles": "Cc1ccnc(N2CCCC(c3nccn3C(C)C)C2)n1", "note": "(centres undefined)", "Percent Effect": 2.014},
      {"smiles": "COc1ccc2c(c1)CN(CC(=O)NC1CCCC1)CC2", "Percent Effect": 115.8},
      {"smiles": "C[C@H](NC(=O)c1cccc(CCC(C)(C)O)c1)C(N)=O", "Percent Effect": -11.41},
      {"smiles": "N[C@H]1CN(C(=O)c2ccc(CO)cc2)C[C@@H]1C1CC1", "Percent Effect": -11.41},
      {"smiles": "CNC(=O)C1(CCCc2ccncc2)CCCCN1.Cl", "note": "(centres undefined)", "Percent Effect": 104.3},
      {"smiles": "CC(C)N(C)Cc1nnc2n1CCCN(c1ncccn1)C2.O=C(O)C(F)(F)F", "Percent Effect": 99.37},
      {"smiles": "CCc1nccn1C1CCCN(C(=O)c2ccnc(C)n2)C1", "note": "(centres undefined)", "Percent Effect": 1.971},
      {"smiles": "COc1cccc(CN2CC(O)CN(C(=O)C(C)(C)C)CC2=O)c1OC", "note": "(centres undefined)", "Percent Effect": 116.9},
      {"smiles": "CCCc1noc(CN2CCOCC2C)n1", "note": "(centres undefined)", "Percent Effect": 76.64},
      {"smiles": "O=C(O)c1ccc2c(c1)C1(CCCCC1)CN2C(=O)c1cccs1", "Percent Effect": -9.46},
      {"smiles": "O=C(NC1CC1)[C@H]1COC[C@H]2CN(c3ncc(F)cn3)C[C@H]21", "Percent Effect": -1.694},
      {"smiles": "CCNC(=O)[C@@H]1C[C@@H](NC(=O)c2ccc(C#N)cc2)CN1CCCSC", "Percent Effect": 95.48},
      {"smiles": "O=C(NCc1cn2c(n1)CN(Cc1ccccn1)CC2)C1CCC1.O=C(O)C(F)(F)F.O=C(O)C(F)(F)F", "Percent Effect": -6.874},
      {"smiles": "O=C(c1ccc[nH]1)N1CCc2nnc(Cn3cccc3)n2CC1", "Percent Effect": 104.6},
      {"smiles": "CN1CCCN(c2nccc(-c3c[nH]nc3-c3ccncc3)n2)CC1", "Percent Effect": 94.49},
      {"smiles": "NC(=O)CCS(=O)(=O)Cc1ccc(OCC(F)(F)F)cc1", "Percent Effect": -2.639},
      {"smiles": "CNC(=O)CN1CCOCC2(CCCN(Cc3ccc(F)cc3)C2)C1.O=C(O)C(F)(F)F.O=C(O)C(F)(F)F", "note": "(centres undefined)", "Percent Effect": 113},
      {"smiles": "Cc1cnc(N(C)CCCc2cnn(C)c2)nc1N(C)C", "Percent Effect": 116.9},
      {"smiles": "COc1ccccc1Oc1ncccc1CNC(=O)[C@@H](C)NC(C)=O", "Percent Effect": -4.174},
      {"smiles": "CC(C)Oc1cccc(CN2CCC(c3n[nH]c4ncccc34)CC2)c1", "Percent Effect": 89.98},
      {"smiles": "COCC1c2nnn(CC3CC3)c2CCN1C(=O)c1sccc1C", "note": "(centres undefined)", "Percent Effect": 4.054},
      {"smiles": "COc1ncc(-c2cc(NC3CCCC3)nc3[nH]ccc23)c(OC)n1", "Percent Effect": 5.51},
      {"smiles": "CC(C)(C)CC(=O)Nc1ccccc1SCC(N)=O", "Percent Effect": 103.7},
      {"smiles": "c1ccc(CNCC2Cn3nncc3CO2)nc1", "note": "(centres undefined)", "Percent Effect": -9.384},
      {"smiles": "O=C(NCC1CCS(=O)(=O)C1)c1ccco1", "note": "(centres undefined)", "Percent Effect": 88.86},
      {"smiles": "COCCN1C[C@H]2CN(C(=O)c3ccc4c(c3)OCO4)CCN2C1=O", "Percent Effect": -8.36}
    ]}
  ]
}
